According to PubChem BioAssay (NCI):
This is part of a sample that, as a whole, favours compounds with a hit. Of some 83,000 tested, about 20% had one in any assay.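 Treatment: one concentration, 48 hours, 96-well format. Scoring: percent growth, with anything below 10 considered active.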 Unmarked numbers belong to inactive results. Calls of active or inactive are those of the source.

Tested on: UO-31 renal
Assay: NCI-60 one-dose screen, 48 h (100 = growth as untreated, 0 = no growth, -100 = all killed)
Conditions: 10 µM unless noted
Experimental: Growth inhibition of the UO-31 human tumor cell line is measured as a screen for anti-cancer activity. Cells are grown in 96 well plates and exposed to the test compound for 48 hours. Compounds are tested at a single concentration, which is 10^-5 M for most compounds. The reported endpoint is percent growth (GI% or GIPRCNT), where numbers from 0 - 100% represent growth inhibition, and numbers from -100% - 0 represent cell death. For example, a value of 40 represents 60% growth inhibition. A value of 0 means no net growth occurred over the course of the experiment. A value of -40 indicates 40% of cells at the beginning of the experiment died by the end of the experiment. A value of -100 means all cells are dead at the end of the experiment.
NCI-60 Human Tumor Cell Lines Screen was performed using the standard one-dose NCI protocol, which is described in more detail at https://dtp.cancer.gov/discovery_development/nci-60/default.htm.
Compounds with GIPRCNT values below 10 were considered active. Activity score was based on GIPRCNT using the following formula: […]
Score is 0 for GIPRCNT values of 100 or above, 50 for GIPRCNT values of 0, and 100 for GIPRCNT values of -100.

Question: How did the growth turn out when `S=C(Nc1ccc(-c2nc(N3CCOCC3)c3cccn3n2)cc1)Nc1cccnc1` was run?
Answer: 15.1%

Question: For `COc1ccc(/C(C)=C(/c2ccc(OCCCN(C)C)cc2)c2ccc(OC(=O)Cc3ccccc3)cc2)cc1`, which growth is on record?
Answer: 53.4%

Question: `C#CCOc1cccc(Nc2ncnc3ccc(NC(=O)CCl)cc23)c1` was tested. Which growth did it give?
Answer: -87.8% (active)

Question: Which growth does the source give for `Cc1nc2ncnc(Cl)c2[nH]1` here?
Answer: 88.3%

Question: `O=C(Nc1ncc(Cc2ccc(Cl)c(C(F)(F)F)c2)s1)c1ccc2nnsc2c1` was tested. Which growth did it give?
Answer: 40.9%

Question: Which growth does the source give for `O=[N+]([O-])c1ccc(-c2nc(N3CCOCC3)c3c4c(sc3n2)CCCC4)cc1` here?
Answer: 67.2%

Question: Which growth does the source give for `COc1ccc(-c2cn(-c3cc(OC)c(OC)c(OC)c3)c(=O)n2C(C)=O)cc1` here?
Answer: 84.3%

Question: `COC(=O)c1cc(-c2ccccc2)[nH]c1N/N=C/c1c(Cl)cccc1Cl` was tested. Which growth did it give?
Answer: 42.3%

Question: Which growth does the source give for `C[C@]12CC[C@@H]3c4ccc(O)c([N+](=O)[O-])c4CC[C@H]3[C@@H]1CCC2=O` here?
Answer: 81.5%

Question: `CCOC(=O)c1c(C)c2c(n1C)CSc1cc(C(=O)c3ccccc3)c(=O)[nH]c1-2` was tested. Which growth did it give?
Answer: 84.7% [100 µM]

Question: With `C=C1C(=O)O[C@H]2[C@H]1CC/C(COC(=O)N[C@H]1C[C@H](O[C@H]3C[C@](O)(C(=O)CO)Cc4c(O)c5c(c(O)c43)C(=O)c3c(OC)cccc3C5=O)O[C@@H](C)[C@H]1O)=C\CC[C@@]1(C)O[C@@H]21` as the compound, how does the growth read?
Answer: 83.1%

Question: For `CC1=Nc2cnc(Nc3ccc(OCCN4CCCC4)cc3)nc2Nc2ccccc21`, which growth is on record?
Answer: 17.3%

Question: How did the growth turn out when `COC(=O)CNC(=O)[C@H](Cc1ccccc1)NCc1ccncc1` was run?
Answer: 91.2%

Question: For `CC(=O)n1nc(C(=O)OC(C)C)c2cc(C)c(C)cc21`, which growth is on record?
Answer: 94.4%

Question: Which growth does the source give for `O=C(COc1ccc(-c2nc3ccccc3[nH]2)cc1)N=Nc1c(O)[nH]c2ccc(Cl)cc12` here?
Answer: 93.9%

Question: How did the growth turn out when `COc1ccc(NC(=O)c2sc3nc(C)c(C(=O)/C=C/c4cccc(OC)c4)cc3c2N)cc1` was run?
Answer: 27.1%

Question: For `C=C(C)[C@@H]1CC[C@]2(C(=O)NCCNCCN)CC[C@]3(C)[C@H](CC[C@@H]4[C@@]5(C)C/C(=C/c6ccncc6)C(=O)C(C)(C)[C@@H]5CC[C@]43C)[C@@H]12`, which growth is on record?
Answer: 83.5%

Question: Which growth does the source give for `O=C1/C(=C/c2ccc(Cl)c(Cl)c2)CN(C(=O)C(Cl)Cl)C/C1=C\c1ccc(Cl)c(Cl)c1` here?
Answer: -99.3% (active)

Question: With `N#CC1CCc2c(c(-c3cn[nH]c3C(F)(F)F)nc3c(F)cc4[nH]ncc4c23)C1` (stereo not given) as the compound, how does the growth read?
Answer: 56.8%

Question: With `COC(=O)c1cc(-c2ccc(S(C)(=O)=O)cc2)[nH]c1N/N=C/c1c(Cl)cccc1Cl` as the compound, how does the growth read?
Answer: 22.5%

Question: With `C#CCOc1ccc2ncnc(Nc3ccc(NC(=O)CCl)cc3)c2c1` as the compound, how does the growth read?
Answer: -25.8% (active)

Question: With `Cc1ccc(-c2cc(-c3ccc(Cl)cc3)nc(NC(=O)c3cccnc3)n2)cc1` as the compound, how does the growth read?
Answer: 79%

Question: For `COc1ccc(-c2ccc3cnc4sc(-c5ccc(OC)cc5)nc4c3n2)cc1`, which growth is on record?
Answer: 61.7%

Question: How did the growth turn out when `Brc1ccc(-n2cc(-c3nn[nH]n3)c(-c3cccs3)n2)cc1` was run?
Answer: 63.7%

Question: How did the growth turn out when `COc1ccc(Cc2cc(-c3ccccc3)nn(Cc3ccccc3)c2=O)cc1OC` was run?
Answer: 14.7%

Question: For `CCn1c(=S)sc2c(Nc3ccc(F)cc3)nc(-c3cccnc3)nc21`, which growth is on record?
Answer: 78.5%

Question: Which growth does the source give for `CCOC(=O)c1ccc2[nH]c(O)c(C(=Nc3ccc(N(C)C(=O)CN4CCN(C)CC4)cc3)c3ccccc3)c2c1` here?
Answer: -41.6% (active)

Question: Which growth does the source give for `CCOC(=O)C(=Cc1cccc(Br)c1)C(=O)OCC` here?
Answer: 52.4%

Question: How did the growth turn out when `CN1C(=O)/C(=C/c2cn(-c3ccccc3)nc2-c2ccccc2)SC1=S` was run?
Answer: 92.2%

Question: Which growth does the source give for `O=C(CCCCCCN1CC(=O)N2[C@H](c3cc(Br)cs3)c3[nH]c4ccccc4c3C[C@H]2C1=O)NO` here?
Answer: 39.6%

Question: With `O=C(O)[C@@H]1c2ccccc2-c2ccccc2[C@H]1C(=O)O` as the compound, how does the growth read?
Answer: 66.3%

Question: How did the growth turn out when `C=CCn1c(SCC(=O)Nc2ccc(C(=O)/C=C/c3cc4cc(OC)ccc4nc3Cl)cc2)nnc1-c1ccc(Br)cc1` was run?
Answer: 65.3%

Question: Which growth does the source give for `COc1ccc(-c2nc3c(c(-c4ccccc4)nn3-c3ccccc3)c(-c3ccc(N4CCOCC4)cc3)c2C#N)cc1` here?
Answer: 103%

Question: How did the growth turn out when `C=C1CC[C@@H]2[C@](C)(COC(C)=O)[C@H](OC(C)=O)CC[C@@]2(C)[C@@H]1CC(Sc1ccccc1)C1=CCOC1=O` (stereo not given in full) was run?
Answer: 35.6%

Question: Which growth does the source give for `O=C1c2c(c3c4ccc(Br)cc4oc3c3[nH]c4ccccc4c23)C(=O)N1O` here?
Answer: 13.8%

Question: `N#Cc1c(N)nnn1Cc1cc(=O)oc2c1ccc1ccccc12` was tested. Which growth did it give?
Answer: 72.8%

Question: Which growth does the source give for `O=C1C(Cl)=C(Oc2ccccc2)C(=O)c2ccccc21` here?
Answer: 51.7%

Question: `N#C/C(=C\c1ccc(-c2ccc(Cl)cc2)o1)C(=O)Nc1ncc(Cc2ccc(Cl)cc2)s1` was tested. Which growth did it give?
Answer: 42.1%

Question: For `COC(=O)/C=C1/SC(=Nc2ccc(C)cc2)N(CCc2c[nH]c3ccc(O)cc23)C1=O`, which growth is on record?
Answer: 46.8%

Question: With `COc1ccc(C2=Nc3c/c(=C\c4c(O)[nH]c5ccc(Cl)cc45)ccc3=N2)cc1` as the compound, how does the growth read?
Answer: 59%
